High-throughput results from PubChem BioAssay.
Pf apPOL inh: Pf-apPOL inhibitors, biochemical, fluorescence. inhibition, % at 10 µM. Recombinant Pf-apPOL, molecular beacon fluorescence, 1.5 h. hit rate 0.25% among 210,000. AID 1794808, 2022
mHTT CaM bind: mutant huntingtin-calmodulin interaction inhibitors – biochemical, AlphaScreen, primary screen; P42858; AlphaScreen His-mHTT/GST-CaM binding, luminescence; inhibition, % at 15 µM; hit rate 3.6% among 190,000;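 further: 0% = both proteins with DMSO and 100% = one protein alone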
Starred values were filed as active, the others as inactive; / = no result given; ! = a repeat was not active. Rows were chosen to be rich in hits. Some 3.5% of all compounds tested hit in one or more screens of this group. No stated cut-off is given here; in the data, active means inhibition above about 50%; inactive means the rest.

SMILES | Pf apPOL inh | mHTT CaM bind
O=C(NCCCN1CCCC1)c1cc2cn(C3CC3)cc2s1 | 107.5* | 99.2*
CNC(=O)C(=O)NCCN1CCN(Cc2ccc(Cl)cc2Cl)CC1 | -6.1 | -3.4
CC(C)CC(=O)N1CCc2c(c(C(=O)NCc3ccc(F)cc3)nn2C)C1 | -0.8 | 59.0*
O=S(=O)(Nc1cccn2ncnc12)c1ccc(F)cc1 | 7.1 | -8.5
CC(=O)NC(c1ccccc1C)c1ccc2cccnc2c1O (centres undefined) | 14.3 | 100.0*
Cc1cccc(CC(=O)N2CCc3c(c(C(=O)NCc4ccc(Cl)cc4)nn3C)C2)c1 | -12.4 | 58.9*
Cc1ccccc1C1CC(c2ccc(F)cc2)Nc2nc(N)nn21 (centres undefined) | 0.8 | 39.8
Cc1cccc2nnc(N3CCN(C(=O)CC4CCCCC4)CC3)n12 | 2.6 | -5.4
COc1ccccc1OCC(=O)NC1CC(=O)N(c2ccc(C)c(C)c2)C1 (centres undefined) | -13.0 | -2.5
CCOC(=O)c1ccc(NC(=O)N2CCCC2c2ccc(F)cc2)cc1 (centres undefined) | -4.8 | -9.2
COc1cccc(C(=O)N2CCc3c(c(C(=O)NCc4ccc(Cl)cc4)nn3C)C2)c1 | -1.5 | 89.6*
Clc1ccccc1CN1CCc2nc(Nc3ccc4c(c3)OCCO4)ncc2C1 | 4.1 | 78.0*
CCOc1ccc(/C=C2\C(=O)Nc3c(Br)cc(Br)cc32)cc1 | 3.1 | 4.0
N#C/C(C(N)=O)=C1\Oc2c(cc(O)cc2-c2ccc([N+](=O)[O-])cc2)S1 | 3.0 | 23.0
CC(=O)Nc1ccc(N=Cc2cc3c(cc2[N+](=O)[O-])OCO3)cc1 | -0.4 | 44.0
CN(C)c1ccc(C2C(C#N)=C(N)N(c3ccc(Br)cc3)C3=C2C(=O)CCC3)cc1 (centres undefined) | -0.8 | 100.0*
COc1ccc(C2CC(=O)Oc3c(C(CCN4CCOCC4)c4cc(OC)c(OC)c(OC)c4)c(OC)cc(OC)c32)cc1 (centres undefined) | -3.6 | 0.4
O=C(c1ccncc1)N1CCN(c2nc(CN3CCOCC3)cs2)CC1 | -4.7 | 2.3
Cc1ccc(C(=O)N2CCC(c3nc(CCNC(=O)C(C)C)cs3)CC2)cc1F | -3.3 | 4.8
O=C1CC(Cc2ccccc2)(c2ccccc2)C(=O)N1 (centres undefined) | 0.0 | -4.0
Cc1ccc(C(=O)C2=C(O)C(=O)N(Cc3ccco3)C2c2ccc(F)cc2)o1 (centres undefined) | -1.0 | 21.0
O=C1OC(c2ccccc2F)=N/C1=C/c1cccc2ccccc12 | / | -5.8
CC(C)CCNC(=O)C1(C)CCc2ccccc2C(=O)N1CCc1c[nH]c2ccccc12 (centres undefined) | -4.7 | 97.8*
COc1cc(/C=C2/C(=O)N(c3ccc(C(=O)O)cc3)N=C2C)cc(OC)c1OC | -0.2 | 1.0
COc1cccc(Nc2ncc3c(n2)CCN(Cc2ccc(N(C)C)cc2)C3)c1 | -4.0 | 73.0*
SMILES | Pf apPOL inh | mHTT CaM bind
Cc1ccc(C)c(Cc2c(C)nc(C)nc2N2CCN(C(=O)C3CCOC3)CC2)c1 (centres undefined) | 3.4 | 38.0
COCC(=O)Nc1cc(OC)ccc1OC | -9.0 | 3.4
COc1ccc(OC)c(NC(=O)c2cccnc2)c1 | -2.2 | 2.3
O=C(CC1c2ccccc2C=C(c2ccsc2)N1c1ccc(-c2cccnc2)cc1)C1CC1 (centres undefined) | -5.5 | 84.1*
CCCCC(=O)NC(c1ccc(N(C)C)cc1)c1ccc2cccnc2c1O (centres undefined) | 0.8 | 100.0*
CCOc1ccc(C2=CC(c3ccc(Cl)cc3)n3ncnc3N2)cc1 (centres undefined) | -1.6 | 15.0
O=C1CS/C(=C(\C(Cl)=C(Cl)Cl)[N+](=O)[O-])N1c1ccc(F)cc1 | 3.5 | 36.0
COc1ccc(Cl)cc1NC(=O)N1CCN(CCc2ccccc2)CC1 | -2.9 | /
CCN(CC)C(=O)c1ccccc1NC(=O)c1ccco1 | -10.3 | 3.4
O=C1CC(c2ccccc2)CC2=C1C(c1ccccc1C(F)(F)F)Nc1ccccc1N2 (centres undefined) | -4.1 | 19.0
CC(=O)c1ccc(NC2=C(N3CCCC3)C(=O)c3ccccc3C2=O)cc1 | -6.1 | 85.7*
Cc1sc2cc(C(=O)N3CCCCCC3)[nH]c2c1CN1CCOCC1 | -3.1 | 58.8*
CN(C1CCCCC1)S(=O)(=O)c1ccc(C(=O)Nc2nc(-c3ccccn3)cs2)cc1 | -6.8 | 99.0*
COc1cccc(NS(=O)(=O)c2cccc3cccnc23)c1 | -2.9 | 0.5
Cc1sc(NC(=O)c2ccco2)c(C(c2cccnc2)N2CCN(c3ccccc3)CC2)c1C (centres undefined) | 11.8 | 18.0
Cc1ccc(OCC(=O)Nc2cc(-c3nc4ncccc4o3)ccc2C)cc1 | 0.0 | -4.0
COc1cccc(NC(=O)NCc2nnnn2-c2ccc(Cl)cc2)c1OC | -6.7 | 3.9
CS(=O)(=O)N1CCCCC1c1nncn1-c1ccccc1 (centres undefined) | 3.8 | -2.6
CN(C)c1ccc(/C=C/C=C/c2cccc[n+]2C)cc1 | 7.3 | 46.0
CC(C)CNC(=O)c1ccc(-c2nc3ccccc3n(CC(C)C)c2=O)cc1 | -2.9 | -3.7
COc1ccc(-c2nc(-c3ccc(F)cc3)c[n+]3ccc4cc(OC)c(OC)cc4c23)cc1OC | / | 77.7*
CS(=O)(=O)N1CCN(c2ccc([N+](=O)[O-])c(NCc3ccc(Cl)cc3)c2)CC1 | -6.1 | 56.4*
COc1ccc(C2=N/C(=C/c3coc4ccccc4c3=O)C(=O)O2)c(Br)c1 | -19.5 | -15.0
Cc1ccc(NC(=O)c2c(O)c3cccc4c3n(c2=O)CC4)c(C)c1 | -3.2 | 3.0
COc1ccc(C2=C/C(=C/c3ccc(C)c(OC)c3)C(=O)O2)cc1 | -2.1 | -2.0
SMILES | Pf apPOL inh | mHTT CaM bind
CSc1ccc(C2Nc3ccccc3C(=O)N2c2ccc(C)cc2)cc1 (centres undefined) | -1.9 | -2.0
COc1ccccc1N(CC(N)=O)S(=O)(=O)c1ccccc1 | -4.9 | -5.5
Cc1ccsc1C1C(C#N)=C(N)SC(N)=C1C#N | 7.0 | 17.5
Ic1ccc2c(c1)C1C=CCC1C(c1ccncc1)N2 (centres undefined) | 5.8 | 95.0*
N#C/C(=C\c1cc(Cl)ccc1O)c1nc2ccccc2[nH]1 | 3.6 | 8.4
C=CCN1C(=O)/C(=C/c2ccccc2O)SC1=Nc1ccccc1 | -5.9 | 49.0
COc1cccc(C2=CC(c3cc(OC)c(OC)c(OC)c3)n3ncnc3N2)c1 (centres undefined) | 13.8 | 28.0
C=CCNC(=O)C(=O)NC1CCCCCC1 | -4.7 | -7.2
COc1ccc(-c2nc3ccc(C)cn3c2NC(=O)C2CCCCC2)cc1 | -0.3 | 40.1
N#Cc1c(N)nc(SCC(=O)c2ccc(Br)cc2)c(C#N)c1-c1ccc(O)cc1 | -1.1 | 78.5*!
O=[N+]([O-])c1ccc(C2Nc3c(I)cccc3C3C=CCC32)cc1 (centres undefined) | 4.4 | 49.0
Cc1nc(C)c(Cc2ccc(Cl)cc2)c(N2CCN(S(C)(=O)=O)CC2)n1 | -2.8 | 22.1
COc1ccc(C(=O)N2CCCC3(C2)Nc2ccccc2NC3=NC(C)(C)C)c(OC)c1 (centres undefined) | 7.5 | 40.6
COc1ccc(C(C)(C)c2ccc(O)cc2)cc1 | -9.2 | -17.4
O=C(COc1cccc2c1CCN(Cc1ccc(Cl)cc1)C2=O)NCc1ccco1 | -10.8 | 69.8*
CCC(=O)Nc1cc(C)c2c(=O)oc3ccccc3c2n1 | -11.1 | -1.0
Cc1c(Br)c([N+](=O)[O-])nn1CC(=O)NNC(=O)Cn1cc([N+](=O)[O-])cn1 | / | -0.3
Cc1ccc(NC2=C([N+](=O)[O-])CS(=O)(=O)C2)cc1 | -5.1 | -3.0
COCC(C)NC(=O)c1cnn2c1NC(c1ccccc1)CC2C(F)(F)F (centres undefined) | -3.1 | 2.0
CC1NC2(C(=O)N(C/C=C/c3ccccc3)c3ccccc32)C2C(=O)N(Cc3ccccc3)C(=O)C12 (centres undefined) | -12.4 | 52.0*
COc1ccc(NC(=O)c2cc3c(n2C)CCN(Cc2cccc(C)c2)C3)c(OC)c1 | -0.6 | 63.4*
